Laboratory results taken from PubChem BioAssay (NCI).
About 79,000 compounds went through this panel and 15% of them were active in at least one assay; those are over-represented in the sample as a whole. A number with no mark means an inactive call. Calls of active or inactive are those of the source. No stated cut-off is given here; in the data, active means growth inhibition above about 70%; inactive means the rest.

assay: NCI Yeast Anticancer Drug Screen. Data for the rad50 strain (AID 155);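 further: 0% = growth of vehicle-only cultures of the same strain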; settings: S. cerevisiae rad50 strain growth inhibition; at 50.0 µM; stronger effect = higher value
How it was run: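 Relative growth inhibition (compound vs vehicle) was measured in yeast with a defined repair-gene alteration.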

Question: With `COC(=O)C(CSSCC(C(=O)NC(Cc1ccccc1)C(=O)NCC(=O)OC(C)(C)C)N1C(=O)CCC1=O)NC(=O)OCc1ccccc1` (stereo not given) as the compound, how does the growth inhibition read?
Answer: Its growth inhibition is -29.2%.

Question: For `COc1cc2ccc3c[n+](C)ccc3c2cc1OC`, which growth inhibition is on record?
Answer: Its growth inhibition is 2.25%.

Question: For `CCCCNc1nc(SC)nc2nc[nH]c12`, which growth inhibition is on record?
Answer: The growth inhibition was -9.35%.

Question: Which growth inhibition does the source give for `O=C1c2ccccc2-c2ccc(-n3c(=O)c4ccccc4c4ccccc4c3=O)cc21` here?
Answer: Its growth inhibition is 28.6%.

Question: With `O=C1NC(=O)C2CCC12` (stereo not given) as the compound, how does the growth inhibition read?
Answer: The growth inhibition was 1.95%.

Question: For `CC/C(=C/c1cccc([N+](=O)[O-])c1)C(=O)O`, which growth inhibition is on record?
Answer: Its growth inhibition is -9.3%.

Question: With `Cc1c(C(=O)O)c2cc3ccccc3cc2c(=O)n1C` as the compound, how does the growth inhibition read?
Answer: Its growth inhibition is -22.1%.

Question: With `N=c1oc2ccc([N+](=O)[O-])cc2cc1C(=O)NCc1ccccc1` as the compound, how does the growth inhibition read?
Answer: Its growth inhibition is 11.3%.

Question: For `CNC(C#N)c1ccco1` (stereo not given), which growth inhibition is on record?
Answer: Its growth inhibition is 11.3%.

Question: For `CCCCCCC(O)C/C=C/CCCCCC/C(C(=O)OC)=C(/O)C(=O)OCC` (stereo not given), which growth inhibition is on record?
Answer: The growth inhibition was 3.3%.

Question: For `Cc1noc2c1NC(=O)OCC2`, which growth inhibition is on record?
Answer: Its growth inhibition is 2.9%.

Question: Which growth inhibition does the source give for `O=C(O)c1ccccc1C(=O)NCc1ccc(Cl)cc1Cl` here?
Answer: The growth inhibition was -3.75%.

Question: With `Nc1nc(Cl)cc(Nc2ccc3c(c2)CCC3)n1` as the compound, how does the growth inhibition read?
Answer: Its growth inhibition is 15.2%.

Question: With `Cc1c2cnccc2c(C)c2c1c1ccccc1n2CCCCCCCl` as the compound, how does the growth inhibition read?
Answer: Its growth inhibition is 94.5% (active).

Question: With `CCCCC(O)(CCCC)CC(C)C` as the compound, how does the growth inhibition read?
Answer: Its growth inhibition is 8.4%.

Question: With `Cc1ccccc1NCS(=O)(=O)O` as the compound, how does the growth inhibition read?
Answer: Its growth inhibition is 18.2%.

Question: For `C/C(=N\NS(=O)(=O)c1ccc(C)cc1)c1c(C)noc1C`, which growth inhibition is on record?
Answer: The growth inhibition was -13.4%.

Question: For `CN1NC2=NCCN=C3NN(C)C(=NCCN=C1S2)S3`, which growth inhibition is on record?
Answer: Its growth inhibition is -6.5%.

Question: With `CCOC(=O)Cc1nc2ncncc2[nH]c1=O` as the compound, how does the growth inhibition read?
Answer: Its growth inhibition is 3.25%.

Question: With `C/C=C/c1ccc(OCC)c(OC)c1` as the compound, how does the growth inhibition read?
Answer: Its growth inhibition is 24.4%.

Question: Which growth inhibition does the source give for `O=C(c1ccco1)N(C(=S)N1CCN(c2ccccc2)CC1)c1ccccc1` here?
Answer: The growth inhibition was -79.7%.

Question: With `CC(=O)Nc1c(C)ccc([N+](=O)[O-])c1C` as the compound, how does the growth inhibition read?
Answer: Its growth inhibition is -3.2%.

Question: Which growth inhibition does the source give for `CC(C)CCCC(C)C1CCC2C3C(O)CC4CCCCC4(C)C3CCC12C` (stereo not given) here?
Answer: The growth inhibition was 96.7% (active).

Question: Which growth inhibition does the source give for `CC(C)CC(=O)c1ccc2ccccc2c1O` here?
Answer: The growth inhibition was -0.1%.

Question: Which growth inhibition does the source give for `O=C(Cc1nc2sc3c(c2c(=O)[nH]1)CCCC3)Nc1ccccc1` here?
Answer: Its growth inhibition is -3.1%.

Question: For `C[C@@H]1C(=O)CC2(O)[C@@]13C[C@@H](OC(=O)[C@@H]3O)[C@@H](C)[C@@]21COC1=O` (stereo not given in full), which growth inhibition is on record?
Answer: The growth inhibition was 13.8%.

Question: Which growth inhibition does the source give for `O=c1ccn(C2OC(CF)C(O)C2O)c(=O)[nH]1` (stereo not given) here?
Answer: Its growth inhibition is 1.8%.

Question: With `N=C(N)n1ncc(Cl)c(Cl)c1=O` as the compound, how does the growth inhibition read?
Answer: Its growth inhibition is 30.8%.

Question: Which growth inhibition does the source give for `CC(=O)ON(C(=O)c1ccccc1)c1ccccc1` here?
Answer: The growth inhibition was -1.7%.

Question: With `C#CC(C)(O)c1ccccc1` (stereo not given) as the compound, how does the growth inhibition read?
Answer: The growth inhibition was -1.15%.

Question: Which growth inhibition does the source give for `CC1(C)[C@H](C(=O)O)N2C(=O)[C@@H](NC(=O)C(c3ccccc3)c3ccccc3)[C@H]2S1=O` (stereo not given in full) here?
Answer: Its growth inhibition is -53.5%.

Question: For `COc1cc([N+](=O)[O-])c2ncccc2c1OC`, which growth inhibition is on record?
Answer: The growth inhibition was 5.55%.

Question: Which growth inhibition does the source give for `CC(=N\N)/C(C)=N/N=C(C)/C(C)=N/N=C(C)/C(C)=N/N=C(C)/C(C)=N/N` here?
Answer: The growth inhibition was 11.7%.

Question: Which growth inhibition does the source give for `COc1ccc(-c2c3ccccc3c(-c3ccc(OCCCCCBr)cc3)c3ccccc23)cc1` here?
Answer: The growth inhibition was -10.4%.

Question: For `CCC(c1ccc(C(C)=O)c(O)c1)C(CC)c1ccc(C(C)=O)c(O)c1` (stereo not given), which growth inhibition is on record?
Answer: The growth inhibition was 9.65%.

Question: Which growth inhibition does the source give for `CCC(CO)(CO)CBr` here?
Answer: The growth inhibition was 3.75%.

Question: Which growth inhibition does the source give for `O=C(O)CCNCCCCNCCC(=O)O` here?
Answer: The growth inhibition was 6.2%.

Question: For `COc1cc(C(=O)O)cc(OC(C)=O)c1OC`, which growth inhibition is on record?
Answer: The growth inhibition was 16.6%.

Question: With `CC(=O)CC(C)=NCCN=C(C)CC(C)=O.[Cu]` as the compound, how does the growth inhibition read?
Answer: Its growth inhibition is 86.2% (active).

Question: For `COCCOCOCCCC#C[Si](C)(C)C`, which growth inhibition is on record?
Answer: The growth inhibition was 8.3%.

assay: NCI Yeast Anticancer Drug Screen. Data for the mec2-1 strain (AID 157); settings: S. cerevisiae mec2-1 strain, at 50.0 µM, stronger effect = higher value
How it was run: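 Growth inhibition is read against vehicle-treated controls after compound exposure of the mec2-1 yeast strain, which is defective in DNA damage repair or cell cycle control.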

Question: For `COC(=O)C(CSSCC(C(=O)NC(Cc1ccccc1)C(=O)NCC(=O)OC(C)(C)C)N1C(=O)CCC1=O)NC(=O)OCc1ccccc1` (stereo not given), which growth inhibition is on record?
Answer: Its growth inhibition is 11.4%.

Question: With `COc1cc2ccc3c[n+](C)ccc3c2cc1OC` as the compound, how does the growth inhibition read?
Answer: The growth inhibition was -30.9%.

Question: Which growth inhibition does the source give for `CCCCNc1nc(SC)nc2nc[nH]c12` here?
Answer: The growth inhibition was -9.65%.

Question: Which growth inhibition does the source give for `O=C1c2ccccc2-c2ccc(-n3c(=O)c4ccccc4c4ccccc4c3=O)cc21` here?
Answer: Its growth inhibition is -1.7%.

Question: Which growth inhibition does the source give for `O=C1NC(=O)C2CCC12` (stereo not given) here?
Answer: Its growth inhibition is -4.2%.

Question: With `CC/C(=C/c1cccc([N+](=O)[O-])c1)C(=O)O` as the compound, how does the growth inhibition read?
Answer: Its growth inhibition is -23.9%.

Question: Which growth inhibition does the source give for `Cc1c(C(=O)O)c2cc3ccccc3cc2c(=O)n1C` here?
Answer: The growth inhibition was -34.6%.

Question: For `N=c1oc2ccc([N+](=O)[O-])cc2cc1C(=O)NCc1ccccc1`, which growth inhibition is on record?
Answer: The growth inhibition was -0.9%.

Question: With `CNC(C#N)c1ccco1` (stereo not given) as the compound, how does the growth inhibition read?
Answer: The growth inhibition was -17.2%.

Question: For `CCCCCCC(O)C/C=C/CCCCCC/C(C(=O)OC)=C(/O)C(=O)OCC` (stereo not given), which growth inhibition is on record?
Answer: The growth inhibition was -3.35%.

Question: Which growth inhibition does the source give for `Cc1noc2c1NC(=O)OCC2` here?
Answer: Its growth inhibition is 1.45%.

Question: With `O=C(O)c1ccccc1C(=O)NCc1ccc(Cl)cc1Cl` as the compound, how does the growth inhibition read?
Answer: Its growth inhibition is 22.6%.

Question: Which growth inhibition does the source give for `Nc1nc(Cl)cc(Nc2ccc3c(c2)CCC3)n1` here?
Answer: Its growth inhibition is 6.8%.

Question: For `Cc1c2cnccc2c(C)c2c1c1ccccc1n2CCCCCCCl`, which growth inhibition is on record?
Answer: The growth inhibition was 69%.

Question: With `CCCCC(O)(CCCC)CC(C)C` as the compound, how does the growth inhibition read?
Answer: Its growth inhibition is 19.5%.

Question: For `Cc1ccccc1NCS(=O)(=O)O`, which growth inhibition is on record?
Answer: The growth inhibition was -18.3%.

Question: For `C/C(=N\NS(=O)(=O)c1ccc(C)cc1)c1c(C)noc1C`, which growth inhibition is on record?
Answer: Its growth inhibition is 7.55%.

Question: Which growth inhibition does the source give for `CN1NC2=NCCN=C3NN(C)C(=NCCN=C1S2)S3` here?
Answer: Its growth inhibition is -10.1%.

Question: With `CCOC(=O)Cc1nc2ncncc2[nH]c1=O` as the compound, how does the growth inhibition read?
Answer: Its growth inhibition is 12.2%.

Question: For `C/C=C/c1ccc(OCC)c(OC)c1`, which growth inhibition is on record?
Answer: Its growth inhibition is 6.25%.

Question: For `O=C(c1ccco1)N(C(=S)N1CCN(c2ccccc2)CC1)c1ccccc1`, which growth inhibition is on record?
Answer: The growth inhibition was -24.4%.

Question: For `CC(=O)Nc1c(C)ccc([N+](=O)[O-])c1C`, which growth inhibition is on record?
Answer: The growth inhibition was -2.2%.

Question: Which growth inhibition does the source give for `CC(C)CCCC(C)C1CCC2C3C(O)CC4CCCCC4(C)C3CCC12C` (stereo not given) here?
Answer: The growth inhibition was 97.8% (active).

Question: Which growth inhibition does the source give for `CC(C)CC(=O)c1ccc2ccccc2c1O` here?
Answer: Its growth inhibition is -17.1%.

Question: Which growth inhibition does the source give for `O=C(Cc1nc2sc3c(c2c(=O)[nH]1)CCCC3)Nc1ccccc1` here?
Answer: Its growth inhibition is -12.3%.

Question: Which growth inhibition does the source give for `C[C@@H]1C(=O)CC2(O)[C@@]13C[C@@H](OC(=O)[C@@H]3O)[C@@H](C)[C@@]21COC1=O` (stereo not given in full) here?
Answer: The growth inhibition was 14.2%.

Question: For `O=c1ccn(C2OC(CF)C(O)C2O)c(=O)[nH]1` (stereo not given), which growth inhibition is on record?
Answer: The growth inhibition was -2.85%.

Question: Which growth inhibition does the source give for `N=C(N)n1ncc(Cl)c(Cl)c1=O` here?
Answer: Its growth inhibition is 36.2%.

Question: Which growth inhibition does the source give for `CC(=O)ON(C(=O)c1ccccc1)c1ccccc1` here?
Answer: Its growth inhibition is 0.95%.

Question: For `C#CC(C)(O)c1ccccc1` (stereo not given), which growth inhibition is on record?
Answer: The growth inhibition was -22.1%.

Question: For `CC1(C)[C@H](C(=O)O)N2C(=O)[C@@H](NC(=O)C(c3ccccc3)c3ccccc3)[C@H]2S1=O` (stereo not given in full), which growth inhibition is on record?
Answer: Its growth inhibition is -8.25%.

Question: For `COc1cc([N+](=O)[O-])c2ncccc2c1OC`, which growth inhibition is on record?
Answer: The growth inhibition was -11.1%.

Question: With `CC(=N\N)/C(C)=N/N=C(C)/C(C)=N/N=C(C)/C(C)=N/N=C(C)/C(C)=N/N` as the compound, how does the growth inhibition read?
Answer: The growth inhibition was -7.8%.

Question: Which growth inhibition does the source give for `COc1ccc(-c2c3ccccc3c(-c3ccc(OCCCCCBr)cc3)c3ccccc23)cc1` here?
Answer: Its growth inhibition is -10.7%.

Question: Which growth inhibition does the source give for `CCC(c1ccc(C(C)=O)c(O)c1)C(CC)c1ccc(C(C)=O)c(O)c1` (stereo not given) here?
Answer: The growth inhibition was 9.75%.

Question: With `CCC(CO)(CO)CBr` as the compound, how does the growth inhibition read?
Answer: The growth inhibition was -1.1%.

Question: With `O=C(O)CCNCCCCNCCC(=O)O` as the compound, how does the growth inhibition read?
Answer: Its growth inhibition is -11.8%.

Question: Which growth inhibition does the source give for `COc1cc(C(=O)O)cc(OC(C)=O)c1OC` here?
Answer: Its growth inhibition is 3.9%.

Question: With `CC(=O)CC(C)=NCCN=C(C)CC(C)=O.[Cu]` as the compound, how does the growth inhibition read?
Answer: Its growth inhibition is 64.2%.

Question: Which growth inhibition does the source give for `COCCOCOCCCC#C[Si](C)(C)C` here?
Answer: Its growth inhibition is 25.9%.
